# Measurements from PubChem BioAssay.
# Test system: glycogen synthase kinase-3 (GSK3A per assay name; protocol says GSK3B)
# Assay: GSK3 binders on small-molecule microarrays, primary screen, biochemical, small-molecule microarray, 635 nm fluorescence, GSK3A (AID 1103); further: the record names both GSK3A and GSK3B
# Settings: small-molecule microarray binding, fluorescence 635 nm; higher = more signal
row,Compound,composite z-score
1,COCCOC(=O)N1C(=O)[C@@]2(c3cc(C#CC4=CCCCC4)ccc31)[C@H](C(=O)N1CCN(c3ncccn3)CC1)[C@H]1C(=O)O[C@H](c3ccccc3)[C@H](c3ccccc3)N1[C@@H]2c1ccc(O)cc1,1.27
2,O=C1C2C=CC(C(O)c3cc(C(F)(F)F)cc(C(F)(F)F)c3)N(Nc3ccc([N+](=O)[O-])cc3)C2C(=O)N1c1ccccc1 (centres undefined),1.34
3,C=CCOC(=O)[C@@H]1[C@H]2C(=O)O[C@H](c3ccccc3)[C@H](c3ccccc3)N2[C@H](c2ccc(OCCOC(=O)[C@H]3C[C@H]4C(=O)N[C@@H](CCCCNC(C)=O)C(=O)N4[C@H]3c3cccc(OCCO)c3)cc2)[C@@]12C(=O)Nc1ccc(I)cc12,1.32
4,COC(=O)[C@@]1(Cc2ccccc2)[C@H]2c3cc(C(=O)N4CCCC4)n(C[C@H](O)CO)c3C[C@H]2CN1C(=O)c1ccccc1,-0.0288
5,COCCCNC(=O)[C@]1(CCC(=O)OC(C)(C)C)N=C(c2ccc(OCCCO)cc2)O[C@@H]1c1ccccc1,1.28
6,COCCOC(=O)N1C(=O)[C@@]2(c3cc(C#CC4=CCCCC4)ccc31)[C@H](c1ccccc1OCCO)N1[C@H](c3ccccc3)[C@H](c3ccccc3)OC(=O)[C@H]1[C@@H]2C(=O)N1CCc2cc(OC)c(OC)cc2C1,1.18
7,CC(C)(C)OC(=O)CC[C@]1(C(=O)N2CCOCC2)N=C(c2ccc(OCCCO)cc2)O[C@H]1c1ccccc1,0.488
8,COCCOC(=O)N1C(=O)[C@@]2(c3cc(C#CC4=CCCCC4)ccc31)[C@H](c1ccc(O)cc1)N1[C@H](c3ccccc3)[C@H](c3ccccc3)OC(=O)[C@H]1[C@@H]2C(=O)Nc1nc2ccccc2s1,1.24
9,CC1CC/C=C\[C@H]2OC34C=CCN(c5ccc6ccccc6c5)C(=O)[C@H]3N(C(CO)C(C)C)C(=O)[C@@H]4C2C(=O)O1 (some centres undefined),-0.176
10,CC(C)CNC(=O)[C@@H]1c2ccccc2C(=O)N(Cc2cc(F)cc(C(F)(F)F)c2)[C@H]1c1ccc(CO)cc1,0.13
11,C=C[C@H](COC(C)=O)NS(=O)(=O)c1ccc(Br)cc1,-0.384
12,CC(C)CN1C(=O)[C@@]2(Cc3ccccc31)c1ccccc1C(=O)N(Cc1ccccc1C(F)(F)F)[C@H]2c1ccc(CO)cc1,-1.59
13,O=C(CS)NCCCCCCNC(=O)[C@H]1C[C@H]2C(=O)N[C@@H](Cc3ccccc3)C(=O)N2[C@H]1c1cccc(OCCO)c1,1.25
14,CCOC(=CC(=O)OC)CC(O)c1cccc(Cl)c1 (centres undefined),0.982
15,O=C1C[C@]2(c3ccc([N+](=O)[O-])cc3)C(=O)N(Cc3ccccc3)c3cc(CO)ccc3[C@H]2N1CC12CC3CC(CC(C3)C1)C2,-0.855
16,C=CCN1C(=O)[C@@]2(O[C@@H](CCO)[C@H]([Si](C)(C)c3ccc(OC)cc3)[C@H]2C)c2cc(N3C(=O)c4ccccc4Oc4ccccc43)ccc21,-0.229
17,CCOC(=O)[C@H]1C/C=C/C[C@H](C(=O)OCC)C(=O)O[C@H]2[C@@H](OC)O[C@H](CO)[C@@H](OC(=O)Nc3ccc(OC)cc3)[C@@H]2OC1=O,1.03
18,COC(=O)C(CC#Cc1ccc2c(c1)[C@]1(C(=O)N2)[C@H](C(=O)O)[C@H]2C(=O)O[C@H](c3ccccc3)[C@H](c3ccccc3)N2[C@@H]1c1ccccc1OCCO)C(=O)OC,1.31
19,C=CCC(OC(C)=O)[C@@H]1[C@@H](N(Cc2cc3ccccc3o2)C(=O)c2ccc(C)cc2)c2cc(OCCCO)ccc2N1C(=O)Cc1ccc2ccccc2c1 (some centres undefined),-0.822
20,Cc1ccc(S[C@]2(C(=O)NC3CC3)CC(=O)N(Cc3ccccc3Cl)[C@@H]2c2ccc(CO)cc2I)cc1,1.27
21,C=CCOC(=O)[C@@H]1[C@H]2C(=O)O[C@H](c3ccccc3)[C@H](c3ccccc3)N2[C@H](c2ccc(OCCOC(=O)[C@H]3C[C@H]4C(=O)N[C@@H](CCCCN(C)C)C(=O)N4[C@H]3c3cccc(OCCO)c3)cc2)[C@@]12C(=O)Nc1ccc(I)cc12,1.32
22,O=C1NC(=O)C2C1C=CC(C(O)c1ccc(Br)cc1)N2Nc1ccccn1 (centres undefined),0.389
23,O=C1NC(=O)C2C1C=CC(C(O)c1c(F)cccc1Cl)N2Nc1ccccn1 (centres undefined),0.198
24,[N-]=[N+]=Nc1ccccc1[C@H]1OC(c2ccc(OCCCO)cc2)=N[C@@]1(CCS(=O)(=O)c1ccccc1)C(=O)N1CCCCC1,0.797
